# Measurements as given in PubChem BioAssay AID2315 (National Center for Advancing Translational Sciences (NCATS), 2010).
# In all, about 290,000 compounds went through this assay and about 27,000 (9.3%) were called active. What follows is part of a selection rich in actives, with near analogues and random picks from the rest. A number with no mark means an inactive call. Rule as the data show it: active = inhibition mostly above about 28% (no sharp cut-off); inactive = mostly below about 43%.
# Test: A qHTS for Small Molecule Inhibitors of Shiga Toxin; also: 0% is about no effect
# Settings: Vero cells, Shiga toxin protein synthesis inhibition reporter; at 38.7 µM, stronger effect = higher value
row,SMILES,inhibition
1,COc1ccc(NC(=O)C2COc3ccccc3O2)cc1 (stereo not given),70.7% (active)
2,COc1ccc(Cl)cc1C(=O)NCc1cn(C)nc1C,-46.7%
3,Cc1cc(OC(=O)c2ccccc2Cl)ccc1N1C(=O)CCC1=O,60.4% (active)
4,CC(=O)Nc1ccc(NC(=O)c2ccc3c(c2)C(=O)N(c2ccccc2C)C3=O)cc1,-4.3%
5,COc1ccc2c(c1)CCc1c(C(=O)N3CCc4ccccc4C3)noc1-2,26.1%
6,CCOC(=O)c1ccc(NC(=O)c2ccc(NC(=O)C3CCCO3)cc2)cc1 (stereo not given),21.1%
7,C/C(=N/NC(=O)c1ccc(NC(=O)c2ccc(F)cc2)cc1)c1ccccc1,30%
8,CN(Cc1ccc(F)cc1Cl)S(=O)(=O)c1cccs1,39.1%
9,COc1ccccc1C(=O)Nc1cccc(C(=O)N2CCOCC2)c1,-11.1%
10,COc1ccc(-c2onc(C)c2-c2ccc3c(c2)OCCO3)c(O)c1,-15%
11,Cc1ccc(S(=O)(=O)CC(=O)NC(C)c2ccccc2)cc1 (stereo not given),-1.44%
12,COc1cccc(CNC(=O)CCCC(=O)Nc2cccc([N+](=O)[O-])c2)c1,-12.3%
13,N#Cc1ccc(N2Cc3ccccc3/C2=N/C(=O)Nc2ccc(Cl)cc2)cc1,24.7%
14,Cc1ccc(Sc2cc(C(=O)c3ccccc3C(=O)O)ccc2[N+](=O)[O-])cc1,1.21%
15,Cc1ccc(C)c(N2CCN(S(=O)(=O)c3c(C)[nH]c(C)c3C(=O)N3CCCC3)CC2)c1,3.26%
16,COc1cccc(NC(=O)CCNS(=O)(=O)c2ccc3c(c2)oc(=O)n3C)c1,14.5%
17,CCc1ccc(-c2cc(C(=O)NCc3ccco3)c3ccccc3n2)s1,41.4%
18,CC(C)(C)Nc1c(N)c(=O)oc2ccccc12,10.6%
19,O=C(NC(=O)c1cc(OCC(F)(F)F)ccc1OCC(F)(F)F)Nc1ccccc1,27.7%
20,Cc1cc2ccccn2c1C(=O)c1cccc(F)c1,21%
21,O=C(CNC(=O)OCc1ccccc1)NC1CCCCNC1=O (stereo not given),-7.21%
22,CC(=O)Oc1ccc(NC(=O)CCC2CCCCC2)c(C(=O)O)c1,9.77%
23,CC(C)S(=O)(=O)c1csc(NC(=O)Nc2ccc(Cl)cc2)c1Cl,37.4%
24,CN(C(=O)c1ccno1)c1nnc(-c2cccnc2)s1,5.36%

row,SMILES,inhibition
1,CC(=O)c1ccc2c(c1)c1ccccc1n2CC(C)C,-9.15%
2,CCOCCCNC(=O)c1ccc(CS(=O)(=O)c2cccc(C(F)(F)F)c2)o1,21.3%
3,CCn1c(SCC(=O)NC2CC2)nnc1-c1ccccc1OC,-5.24%
4,O=S(=O)(Oc1ccccc1C(=S)N1CCOCC1)c1ccc(Cl)cc1,-36.2%
5,COc1ccccc1-c1nnc(NC(=O)c2cccc(N3C(=O)CCC3=O)c2)o1,-10.7%
6,COc1cccc(N(CC(=O)NC2CCCC2)C(=O)CCCC(=O)Nc2ccccn2)c1,-5.09%
7,CCCOc1cccc(C(=O)NCCCNC(=O)c2cccnc2)c1,-9.24%
8,Cc1cc(Cl)nc(NC(=O)Nc2cccc(Cl)c2)n1,61.3%
9,C[n+]1cc(-c2ccccc2)oc1-c1ccccc1,88.6% (active)
10,O=C(CCN1C(=O)c2ccncc2C1=O)Nc1ccc2c(c1)OCCO2,13.6%
11,Oc1ccc(/C=N/NC2=NCCCCC2)c(O)c1,97.5% (active)
12,Cc1ccc(C2SCC(=O)N2c2ccccc2)cc1 (stereo not given),23.4%
13,CC1CN(CC(=O)NC(C)c2ccccc2)CC(C)O1 (stereo not given),-5.21%
14,Cc1cc(NC(=O)CN2CCCCC2C)nc2c1c(=O)oc1ccccc12 (stereo not given),-0.755%
15,COc1ccc(C2Nc3ccccc3C(=O)N2Cc2ccccc2)cc1Cn1nnc2ccccc21 (stereo not given),-22.2%
16,CCn1c2ccccc2c2cc(NC(=O)C/C(C)=N/NC(=O)c3ccccc3N)ccc21,131% (active)
17,COc1cccc(NC(=O)C(C)Oc2ccccc2)c1 (stereo not given),-3.55%
18,Cc1cc(C)cc(NS(=O)(=O)c2ccc(F)cc2)c1,8.8%
19,Cc1cc(C)cc(NC(=O)CCN2C(=O)c3ccccc3C2=O)c1,-3.25%
20,COc1ccccc1-c1nnc(NC(=O)c2ccc3ncsc3c2)o1,92.1% (active)
21,CCOC(=O)C1CCCN(CCSc2ccc(C)cc2)C1 (stereo not given),30%
22,Cc1ccc(SCc2c(C(=O)N/N=C/C3CC=CCC3)nnn2-c2nonc2N)cc1 (stereo not given),-9.77%
23,Cc1cccc(-n2cnc(C(=O)NNC(=S)Nc3ccccc3)c2)n1,-10.7%
24,O=C(NCc1cccc(CNC(=O)Nc2cccc(O)c2)c1)Nc1cccc(O)c1,17.1%

row,SMILES,inhibition
1,Cc1ccc(N(Cc2ccccc2O)C(=O)c2ccccc2F)cc1,-2.19%
2,CCC1=NN2C(=N)/C(=C/c3cc(C)n(-c4ccccc4)c3C)C(=O)N=C2S1,6.12%
3,Clc1ncn(CCOc2ccccc2)c1Cl,-16.2%
4,Cc1c(Cl)cccc1NC(=S)NCC(O)c1ccccc1 (stereo not given),8.12%
5,O=C(NC1CCCC1)c1cc(-c2ccccc2)on1,157% (active)
6,O=C(Cn1cnc2ccccc21)Nc1ccccc1-c1ccccc1,-2.99%
7,CC1CCCN(CC(=O)Nc2cc(Cl)ccc2Oc2ccccc2)C1 (stereo not given),0.789%
8,CCc1ccc(CNC(=O)C2CCN(c3nnc(C)c4c(C)n(-c5ccc(C)cc5)nc34)CC2)cc1,-5.47%
9,CN(C(=O)CCN1C(=O)/C(=C/c2ccccc2F)SC1=S)C1CCS(=O)(=O)C1 (stereo not given),-3.82%
10,Cc1cc(C)cc(C(=O)NC(CC(N)=O)c2ccc(N3CCC(N4CCCCC4)CC3)c([N+](=O)[O-])c2)c1 (stereo not given),-3.41%
11,CN(Cc1ccc2nsnc2c1)Cc1nc(Cc2cccc(F)c2)no1,1.39%
12,CCOc1ccc(-n2c(SCC(=O)OC)nc3sc4c(c3c2=O)CCN(C)C4)cc1,11.7%
13,O=C(NCCCc1ccccc1)C(=O)c1c[nH]c2ccccc12,34.9%
14,CN(C)C(=O)Oc1ccc2c(c1)O/C(=C\c1ccccc1)C2=O,62% (active)
15,CC(=O)c1cccc(NC(=O)CN2C(=O)c3cccnc3Oc3ccc(Cl)cc32)c1,1.59%
16,Cc1ccc(C)c(NS(=O)(=O)c2c(C)[nH]c(C)c2C(=O)N2CCCCC2)c1,2.83%
17,COc1ccccc1N1CC(O)=C(c2nc3ccccc3s2)C1=N,31.4% (active)
18,COc1cccc(/C=C(/CC(=O)Nc2ccc(N3CCOCC3)cc2)c2nc3ccccc3s2)c1,90.3% (active)
19,Cc1ccc(C)c(NC(=O)c2cc(-c3cc(C)cc(C)c3O)n[nH]2)c1,1.58%
20,Cc1ccc2nc(/C(C#N)=C\c3ccc(OC(=O)c4cccs4)cc3)[nH]c2c1,52.8% (active)
21,CC(NC(=O)c1ccco1)c1ccc2c(c1)OCO2 (stereo not given),-15.1%
22,O=C(c1cccs1)C1C(c2ccc(Br)cc2)NC(=S)NC1(O)C(F)(F)F (stereo not given),69.1% (active)
23,COc1ccc(C(=O)OCC(=O)Nc2cccc(C(C)=O)c2)cc1OC,8.39%
24,Cc1cccc(NC(=O)c2ccc([N+](=O)[O-])o2)c1,55.5% (active)

row,SMILES,inhibition
1,O=[N+]([O-])C(=c1ccc2c(c1)N1C3=C(CCCC3)CC3CCCCC31N=2)[N+](=O)[O-] (stereo not given),27.4%
2,COc1ccc(CN2C(=O)C(C)S/C2=N/N=C/c2ccco2)cc1 (stereo not given),137% (active)
3,CCCCCCn1cc(C(=O)O)c(=O)c2cc(F)c(N3CCCCC3)cc21,33.7%
4,CC(=O)c1sc(N/N=C/c2ccc(C(C)C)cc2)nc1C,69.3% (active)
5,COc1ccc(CNC(=O)C(NS(=O)(=O)c2cccc3nsnc23)C(C)C)cc1 (stereo not given),-7.36%
6,Cc1ccc(S(=O)(=O)Nc2nc(N)n(-c3ccccc3)n2)cc1,-9.63%
7,O=C(Nc1ccc(Cl)cn1)c1ccc2c(c1)OCCO2,32.4%
8,COc1cccc(OCCCN2CCCCCC2)c1,11.6%
9,CCCCCC1CC(COc2ccccc2)OC1=O (stereo not given),-10.6%
10,COc1ccc(CNC(=O)C(c2ccc(O)cc2)N(Cc2ccco2)C(=O)c2snc(C(N)=O)c2N)cc1 (stereo not given),-11.7%
11,Cc1ccc(C2CC(c3cccc(NS(C)(=O)=O)c3)=NN2S(C)(=O)=O)cc1 (stereo not given),77.9% (active)
12,O=C(CSc1nnnn1C1CCCC1)N1CCCCC1,110% (active)
13,O=C(COc1ccc(Cl)cc1)NCCC1=CCCCC1,19.6%
14,CC(NCC(=O)Nc1cc(Cl)cc(Cl)c1)c1ccccc1 (stereo not given),-4.69%
15,COc1cc(OC)c(NS(=O)(=O)c2cn(C)cn2)cc1Cl,11.1%
16,COc1ccc(/C=N/NC(=O)c2ccc3c(c2)OCCO3)c(OC)c1,45.8%
17,COc1cc(Cl)ccc1OCc1cc(C(=O)N(C)CCc2c(C)n[nH]c2C)no1,18.3%
18,COc1ccc(Cl)cc1NC(=O)c1cccc(N2C(=O)C3CC=CCC3C2=O)c1 (stereo not given),-4.45%
19,Cc1cc(=O)cc(C)n1-c1ccc(Cl)c(Cl)c1,14.3%
20,CC(=O)Nc1ccc(NC(=O)CC2CCCC2)cc1,48.2% (active)
21,Cc1cccc(NC(=O)COc2ccccc2C)n1,99.9% (active)
22,CCCNC(=O)c1c(N)n(-c2ccc(S(N)(=O)=O)cc2)c2nc3ccccc3nc12,-14.1%
23,CCOC(=O)c1cc(Sc2ccccc2N)cc(C(=O)OCC)n1,-2.59%
